Laboratory results published in the supplement of paper PMC10849652.
Of roughly 7,900 targets only a part is listed; those with a hit were picked by preference. About 0.6% of all pairs of compound and target were hits.

Each target was assayed with c1cn2cc(-c3ccc4cn[nH]c4c3)nc(Nc3ccc(N4CCOCC4)cc3)c2n1 [entospletinib] (assay: log2 fold change, soluble protein after heating vs DMSO (PISA); higher = thermal stabilisation; K562 cells, 10 uM, 30 min; active = over 0.2 and 3.5 SD of the protein, either way, in both replicates (recomputed)).
Procedure, shortened: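 K562 cells at 2×10^6 cells/mL were given 10 μM compound for 30 min. Aliquots then went through 3 min of heating across 48°C-58°C, were pooled, and were extracted in PBS with 0.5% NP-40 at 4°C, and the supernatant after 21,000xg for 90 min was quantified by TMTpro 16plex LC-MS/MS with channel sums equalised. Thermal stability relative to control samples, from duplicates, is given as log2 fold change.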

UniProt Q96GQ7, sequence (Q96GQ7 whole entry, looked up): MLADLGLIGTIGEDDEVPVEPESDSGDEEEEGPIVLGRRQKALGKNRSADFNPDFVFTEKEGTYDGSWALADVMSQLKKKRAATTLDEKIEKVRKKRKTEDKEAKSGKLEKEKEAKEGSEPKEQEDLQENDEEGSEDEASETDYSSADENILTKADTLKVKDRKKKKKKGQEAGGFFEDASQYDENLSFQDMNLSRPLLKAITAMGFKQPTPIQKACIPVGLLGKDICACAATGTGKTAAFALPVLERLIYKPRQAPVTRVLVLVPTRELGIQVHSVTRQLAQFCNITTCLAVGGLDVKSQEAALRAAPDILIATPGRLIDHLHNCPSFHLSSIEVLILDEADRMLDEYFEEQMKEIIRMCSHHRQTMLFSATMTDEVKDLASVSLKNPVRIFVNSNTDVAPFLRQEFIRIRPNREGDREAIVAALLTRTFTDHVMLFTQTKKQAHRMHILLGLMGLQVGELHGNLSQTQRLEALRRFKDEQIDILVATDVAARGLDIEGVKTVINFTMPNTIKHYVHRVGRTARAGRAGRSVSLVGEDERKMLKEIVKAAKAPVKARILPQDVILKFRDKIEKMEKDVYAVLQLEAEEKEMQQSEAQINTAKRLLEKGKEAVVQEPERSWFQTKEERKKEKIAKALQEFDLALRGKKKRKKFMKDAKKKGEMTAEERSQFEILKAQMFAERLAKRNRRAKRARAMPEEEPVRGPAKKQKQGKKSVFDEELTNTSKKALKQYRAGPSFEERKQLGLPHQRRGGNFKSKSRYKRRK
UniProt Q8TAG9, sequence (Q8TAG9 whole entry, looked up): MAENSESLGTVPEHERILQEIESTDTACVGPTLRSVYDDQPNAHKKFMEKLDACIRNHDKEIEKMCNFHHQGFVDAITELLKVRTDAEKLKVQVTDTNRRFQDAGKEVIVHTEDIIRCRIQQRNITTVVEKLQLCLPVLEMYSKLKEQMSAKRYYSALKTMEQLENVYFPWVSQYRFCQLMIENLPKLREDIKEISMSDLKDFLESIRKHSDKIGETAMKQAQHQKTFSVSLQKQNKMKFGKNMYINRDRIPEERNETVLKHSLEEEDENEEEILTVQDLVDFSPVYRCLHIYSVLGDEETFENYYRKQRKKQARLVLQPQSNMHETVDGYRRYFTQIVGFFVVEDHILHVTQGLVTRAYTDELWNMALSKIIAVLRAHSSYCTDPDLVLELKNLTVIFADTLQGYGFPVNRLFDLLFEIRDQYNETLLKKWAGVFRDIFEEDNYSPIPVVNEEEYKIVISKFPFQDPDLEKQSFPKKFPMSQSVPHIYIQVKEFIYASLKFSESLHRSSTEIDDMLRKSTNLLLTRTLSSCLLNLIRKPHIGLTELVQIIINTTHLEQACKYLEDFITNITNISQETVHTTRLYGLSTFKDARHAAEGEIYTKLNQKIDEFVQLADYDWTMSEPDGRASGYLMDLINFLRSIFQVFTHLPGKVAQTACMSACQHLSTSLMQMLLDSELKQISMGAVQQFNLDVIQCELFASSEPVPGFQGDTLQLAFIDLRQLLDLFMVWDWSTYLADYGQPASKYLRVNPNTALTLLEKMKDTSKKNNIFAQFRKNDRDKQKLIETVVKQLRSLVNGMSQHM
UniProt Q9NX74, sequence (Q9NX74 whole entry, looked up): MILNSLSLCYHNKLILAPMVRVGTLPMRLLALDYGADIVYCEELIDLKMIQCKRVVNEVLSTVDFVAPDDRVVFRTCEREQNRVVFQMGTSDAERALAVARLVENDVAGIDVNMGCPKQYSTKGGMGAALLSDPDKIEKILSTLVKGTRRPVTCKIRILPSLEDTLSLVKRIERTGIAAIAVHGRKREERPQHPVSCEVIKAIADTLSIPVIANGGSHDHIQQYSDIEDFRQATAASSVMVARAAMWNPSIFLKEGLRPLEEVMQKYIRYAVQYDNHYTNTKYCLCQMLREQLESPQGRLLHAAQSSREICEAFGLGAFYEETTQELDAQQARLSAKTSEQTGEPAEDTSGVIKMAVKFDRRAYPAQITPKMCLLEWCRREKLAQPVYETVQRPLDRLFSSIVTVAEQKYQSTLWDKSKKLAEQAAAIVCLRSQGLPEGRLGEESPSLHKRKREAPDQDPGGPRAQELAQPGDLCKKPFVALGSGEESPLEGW
UniProt P00374, sequence (P00374 whole entry, looked up): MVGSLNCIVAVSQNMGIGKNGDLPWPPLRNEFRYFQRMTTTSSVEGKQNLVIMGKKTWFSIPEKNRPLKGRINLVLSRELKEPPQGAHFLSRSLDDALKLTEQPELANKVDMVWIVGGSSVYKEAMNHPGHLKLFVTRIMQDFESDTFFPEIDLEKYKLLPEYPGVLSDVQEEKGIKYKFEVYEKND
UniProt Q16643, sequence (Q16643 whole entry, looked up): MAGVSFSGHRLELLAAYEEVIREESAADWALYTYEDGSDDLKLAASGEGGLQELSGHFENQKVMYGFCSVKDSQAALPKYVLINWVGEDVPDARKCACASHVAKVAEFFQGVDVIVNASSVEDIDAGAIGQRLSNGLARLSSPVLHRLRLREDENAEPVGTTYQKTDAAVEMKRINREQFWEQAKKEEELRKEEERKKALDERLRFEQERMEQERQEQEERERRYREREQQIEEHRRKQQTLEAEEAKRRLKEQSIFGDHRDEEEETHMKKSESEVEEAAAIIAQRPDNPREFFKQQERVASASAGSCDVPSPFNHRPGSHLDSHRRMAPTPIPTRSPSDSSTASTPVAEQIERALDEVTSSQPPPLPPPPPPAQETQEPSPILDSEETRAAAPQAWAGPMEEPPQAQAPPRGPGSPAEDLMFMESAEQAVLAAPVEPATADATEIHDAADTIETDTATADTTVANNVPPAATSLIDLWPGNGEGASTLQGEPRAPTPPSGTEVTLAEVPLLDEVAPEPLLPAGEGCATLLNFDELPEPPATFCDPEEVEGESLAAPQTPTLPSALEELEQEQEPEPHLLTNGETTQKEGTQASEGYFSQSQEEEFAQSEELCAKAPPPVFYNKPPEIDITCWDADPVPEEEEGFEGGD
UniProt P25774, sequence (P25774 whole entry, looked up): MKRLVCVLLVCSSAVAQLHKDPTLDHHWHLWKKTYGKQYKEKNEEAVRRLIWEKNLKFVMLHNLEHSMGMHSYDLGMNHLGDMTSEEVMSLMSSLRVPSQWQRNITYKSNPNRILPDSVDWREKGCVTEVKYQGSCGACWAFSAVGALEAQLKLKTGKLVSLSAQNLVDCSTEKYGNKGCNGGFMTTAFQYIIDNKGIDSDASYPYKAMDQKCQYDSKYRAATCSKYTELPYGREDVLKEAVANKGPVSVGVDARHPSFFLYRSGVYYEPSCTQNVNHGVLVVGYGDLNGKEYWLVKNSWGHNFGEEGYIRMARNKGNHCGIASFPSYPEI
UniProt Q9NV70, sequence (Q9NV70 whole entry, looked up): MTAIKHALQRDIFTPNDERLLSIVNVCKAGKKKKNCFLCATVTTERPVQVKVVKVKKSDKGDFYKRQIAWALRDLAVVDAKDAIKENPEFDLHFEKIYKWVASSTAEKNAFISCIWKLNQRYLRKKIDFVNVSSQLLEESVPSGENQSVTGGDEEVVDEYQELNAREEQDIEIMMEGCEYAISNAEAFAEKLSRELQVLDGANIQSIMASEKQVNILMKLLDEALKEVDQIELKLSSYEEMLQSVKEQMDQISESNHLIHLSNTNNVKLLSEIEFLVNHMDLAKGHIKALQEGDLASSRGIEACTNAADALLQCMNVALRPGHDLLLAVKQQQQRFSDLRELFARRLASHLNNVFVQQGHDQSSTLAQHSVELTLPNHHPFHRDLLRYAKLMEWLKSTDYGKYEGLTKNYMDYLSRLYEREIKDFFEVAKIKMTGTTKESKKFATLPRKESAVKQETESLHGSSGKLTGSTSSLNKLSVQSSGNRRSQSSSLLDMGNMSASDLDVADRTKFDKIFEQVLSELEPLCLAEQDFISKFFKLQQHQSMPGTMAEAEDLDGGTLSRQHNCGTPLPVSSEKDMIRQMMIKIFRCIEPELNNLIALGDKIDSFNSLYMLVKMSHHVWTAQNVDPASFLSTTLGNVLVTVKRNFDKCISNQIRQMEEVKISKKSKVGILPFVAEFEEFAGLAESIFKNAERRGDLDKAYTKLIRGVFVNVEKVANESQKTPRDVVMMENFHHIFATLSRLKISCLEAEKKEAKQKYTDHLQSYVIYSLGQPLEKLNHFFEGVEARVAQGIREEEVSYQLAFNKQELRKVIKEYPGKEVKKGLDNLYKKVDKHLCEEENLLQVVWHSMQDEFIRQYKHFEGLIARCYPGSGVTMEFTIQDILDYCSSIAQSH
UniProt P80370, sequence (P80370 whole entry, looked up): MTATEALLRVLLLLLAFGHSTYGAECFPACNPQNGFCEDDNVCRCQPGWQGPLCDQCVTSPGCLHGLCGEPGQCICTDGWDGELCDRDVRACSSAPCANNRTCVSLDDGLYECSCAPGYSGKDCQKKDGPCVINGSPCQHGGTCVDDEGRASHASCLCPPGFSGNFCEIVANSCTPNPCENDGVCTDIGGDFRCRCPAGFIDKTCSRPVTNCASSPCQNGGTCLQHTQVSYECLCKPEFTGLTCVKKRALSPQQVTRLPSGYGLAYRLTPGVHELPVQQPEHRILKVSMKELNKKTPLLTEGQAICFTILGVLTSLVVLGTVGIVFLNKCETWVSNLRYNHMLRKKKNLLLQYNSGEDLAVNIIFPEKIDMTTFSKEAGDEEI
UniProt P50402, sequence (P50402 whole entry, looked up): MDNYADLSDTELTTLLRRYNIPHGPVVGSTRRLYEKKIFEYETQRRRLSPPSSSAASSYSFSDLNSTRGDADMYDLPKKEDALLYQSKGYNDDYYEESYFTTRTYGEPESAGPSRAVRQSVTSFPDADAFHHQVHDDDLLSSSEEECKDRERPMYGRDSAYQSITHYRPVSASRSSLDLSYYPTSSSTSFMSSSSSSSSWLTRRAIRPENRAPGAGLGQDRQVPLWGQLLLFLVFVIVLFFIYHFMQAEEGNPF
UniProt Q15369, sequence (Q15369 whole entry, looked up): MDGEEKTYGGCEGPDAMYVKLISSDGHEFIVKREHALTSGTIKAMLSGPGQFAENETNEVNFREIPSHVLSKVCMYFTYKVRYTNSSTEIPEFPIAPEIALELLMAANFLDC

log2 fold change, inactive:
EMD (UniProt P50402) 0.102
DLK1 (UniProt P80370) 0.076
DOCK8 (UniProt Q8NF50) -0.044
EDC4 (UniProt Q6P2E9) 0.044
DHFR (UniProt P00374) 0.013
DHPS (UniProt P49366) -0.003
FAM160B1 (UniProt Q5W0V3) 0.008
DDX27 (UniProt Q96GQ7) -0.035
CTSA (UniProt P10619) 0.041
ELOVL5 isoform 2 (UniProt Q9NYP7) 0.063
FAM83D (UniProt Q9H4H8) 0.028
FAM118B (UniProt Q9BPY3) -0.011
EOGT (UniProt Q5NDL2) 0.005
ELOC (UniProt Q15369) 0.028
DUS2 (UniProt Q9NX74) -0.063
DNAH11 (UniProt Q96DT5) 0.115
DNAJC1 (UniProt Q96KC8) 0.015
DNAAF2 (UniProt Q9NVR5) 0.051
DNAJC7 (UniProt Q99615) -0.034
DPH5 isoform 5 (UniProt Q9H2P9) -0.045
EEF1AKNMT (UniProt Q8N6R0) 0.059
EXOC1 (UniProt Q9NV70) -0.035
CTSV (UniProt O60911) 0.013
DNAJC24 (UniProt Q6P3W2) 0.186
EXOC6 (UniProt Q8TAG9) 0.014
DHRS1 (UniProt Q96LJ7) -0.613
CTSS (UniProt P25774) 0.07
DPYSL2 (UniProt Q16555) -0.015
DCAF4 (UniProt Q8WV16) -0.146
CTU1 (UniProt Q7Z7A3) 0.006
FADS3 (UniProt Q9Y5Q0) 0.035
DEGS1 (UniProt O15121) -0.03
DBN1 isoform 3 (UniProt Q16643) -0.038
DAXX (UniProt Q9UER7) -0.025
